By inhibition is commonly meant the change of the read-out against control, counted positive when it falls.

Data on 96 molecules can be found in PubChem BioAssay AID1852 (Sanford-Burnham Center for Chemical Genomics, 2009).

In all, about 2,500 compounds went through this assay and about 1,100 (44%) were called active.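 The calls were made as follows: active = inhibition above 50% at 4 µM in the single-point screen; inactive = inhibition of 50% or less.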 So high a share suggests a set chosen from earlier hits. The list shows a part of the results.

This assay can be described thus: blockers of TNF-a NF-kB luciferase induction – cell-based, HEK293T NF-kB-Luc, luminescence, selectivity assay for NOD1/NOD2 signaling inhibitor project, primary screen (AID 1852). The settings on record: TNF-a induced, 14 h, at 4 µM, hits give high values.
Turning to `Nc1ccc(C(=O)OCC(=O)N2CCc3ccccc3C2)cc1[N+](=O)[O-]`, the inhibition was 31.9% (inactive). On to `O=S1(=O)C=C(Sc2nc3cc(Cl)ccc3o2)c2ccccc21`, for which the inhibition is 91.1% (active). The result for `O=C1ON=C(c2ccc(Cl)cc2)/C1=C/c1ccc(O)cc1` reads 29.2% (inactive); that for `O=C(O)c1cccc(N/N=C/c2cccc3ccccc23)c1`, 54.1% (active). `CC(C)=CCc1c(O)cc2oc3c(CC=C(C)C)c(O)c(O)c(CC=C(C)C)c3c(=O)c2c1O`: the inhibition is 15.6% (inactive). Consider `O=C(CCl)N1N=C(c2cccs2)CC1c1ccco1` (stereo unspecified), for which the inhibition is 55.2% (active).

Consider `Cn1cc(S(=O)(=O)N2CCc3ccccc32)cc1C(=O)Nc1ccc(Cl)cc1`, for which the inhibition was 24.7% (inactive). Take `Cc1nc2ccccc2c(C)c1C(=O)c1ccc(F)cc1`: the inhibition was 66% (active). The result for `O=C(N/N=C\c1ccc([N+](=O)[O-])s1)C1COc2ccccc2O1` (stereo unspecified) reads 17.5% (inactive); that for `CC(C)c1ccc(S(=O)(=O)c2cc3cc(Br)ccc3oc2=O)cc1`, 32.3% (inactive). `COc1ccc(C(C)=O)cc1COC(=O)c1cc2ccccc2cc1O`: the inhibition is 12.5% (inactive).

Take `Cn1c(=O)c2c(nc(NCc3ccco3)n2C/C=C/c2ccccc2)n(C)c1=O`: the inhibition was 78.2% (active).

For `Cc1cc(Cl)c(S(=O)(=O)N2CCN(c3ccc(F)cc3)CC2)cc1OCC(=O)NC1CCCCC1`, the inhibition was 69.7% (active). The value for `Cc1cccc(-c2nc(CSc3nc4c(c(=O)[nH]3)CCC4)c(C)o2)c1` was 37% (inactive). In the case of `Cc1cc(C)c(S(=O)(=O)/N=C2\C=C(NS(=O)(=O)c3ccccc3)C(=O)c3ccccc32)c(C)c1`, the inhibition is 94.9% (active). For `O=C(Nc1nc2cc3c(cc2s1)OCCO3)c1ccco1`, the inhibition was -31% (inactive).

`C=CCn1c(C)c(/C=C/c2cc[n+](C)cc2)c2ccccc21`: the inhibition is 12% (inactive). For the molecule `Cc1onc(-c2ccccc2Cl)c1C(=O)Nc1nnc(-c2ccc(Br)cc2)s1`, the inhibition is -22.4% (inactive). The value for `Cc1cccc(NC(=S)N/N=C/c2ccc([N+](=O)[O-])s2)c1` was 106% (active); that for `O=C(/C=C\c1ccco1)Nc1nc(-c2ccc3ccccc3c2)cs1` was 36.9% (inactive); that for `Cc1cccc(NC(=O)C2CCN(S(=O)(=O)c3ccc4c(c3)NC(=O)CO4)CC2)c1` was 11.7% (inactive).

`Cc1csc2ncnc(N3CCN(C(=O)Nc4ccc(OC(F)(F)F)cc4)CC3)c12`: the inhibition was 102% (active).

Regarding `O=C(CCl)N(Cc1cc(=O)[nH]c2ccccc12)c1ccccc1`, the inhibition is 99.9% (active). The result for `CCn1cc(CN2CCCC(C(=O)c3ccc(-c4ccccc4)cc3)C2)cn1` (stereo unspecified) reads 5.2% (inactive).

For `Cc1cccc(Nc2nc(N)nc(CCl)n2)c1C`, the inhibition was 18.1% (inactive). The value for `O=C(Oc1c(Cl)cc(Cl)c2cccnc12)c1ccco1` was 106% (active); that for `CC(C)(C)c1ccc(C(=O)N2CCCCCC2=O)cc1` was 69.6% (active); that for `Cn1cccc1Cc1nnc(SCC(=O)Nc2cccc(Cl)c2)n1-c1ccc(F)cc1` was 11.5% (inactive). The value for `C=CCn1nc([N+](=O)[O-])nc1Sc1cccc2cccnc12` was 95.9% (active); that for `Cc1ccc(-n2nc3c(=O)n(C(C)C(=O)NCCCc4ccccc4)nc(C)c3c2C)cc1` (stereo unspecified) was 53.9% (active); that for `Cc1cccc(C(=O)NNC2=C(C(=O)C(F)(F)F)CCC2)c1O` was 93.3% (active). The result for `Cc1ccc(-c2n[nH]c(=O)c3ccccc23)cc1S(=O)(=O)Nc1ccccc1` reads 14.6% (inactive); that for `CCN(Cc1ccccc1)S(=O)(=O)c1ccc(C(=O)Nc2nnc(C3CC3)o2)cc1`, 92.7% (active). For `COc1ccc(C)cc1NC(=O)CSc1ccc(-c2sc(C)nc2C)nn1`, the inhibition was 21.8% (inactive).

As to `O=C(Nc1nccs1)c1sc2cc(Cl)ccc2c1Cl`, the inhibition was 103% (active). Turning to `O=C(NCCc1ccccc1)C(c1cccs1)N(C(=O)CCl)c1ccc(Cl)cc1` (stereo unspecified), the inhibition is 24.6% (inactive). The result for `CN(C)Cc1c(C(=O)N/N=C/c2cccc(OCc3c(F)cccc3Cl)c2)nnn1-c1nonc1N` reads 74% (active).

Take `CCc1ccc(S(=O)(=O)/N=C2\C=C(Nc3ccc(O)cc3)C(=O)c3ccccc32)cc1`: the inhibition is 106% (active). Take `O=C(Nc1nnc(-c2ccco2)o1)c1ccc2ccccc2c1`: the inhibition was 77.9% (active).

Take `COc1ccc(OC)c(Nc2nc(N)nc(CCl)n2)c1`: the inhibition was 54.9% (active). The value for `Fc1ccc(Sc2nc(-c3ccccc3)nnc2C(F)(F)F)cc1` was 40.3% (inactive). In the case of `CCOc1ccc(NC(=O)C2CCCN(S(=O)(=O)c3c(C)noc3C)C2)cc1` (stereo unspecified), the inhibition is 49.2% (inactive). The value for `COc1ccc(-c2cn[nH]c2-c2ccc(OC)cc2)cc1` was 63.6% (active); that for `COc1ccc2[nH]c(=O)c(CN(Cc3cccnc3)S(=O)(=O)c3ccccc3F)cc2c1` was 50.9% (active). On to `COc1ccc(Cc2nc(-c3ccc(-n4cccc4)cc3)no2)cc1OC`, for which the inhibition was 48.8% (inactive). The value for `Cc1cc(Cl)c(S(=O)(=O)N2CCCCCC2)cc1OCC(=O)NC1CCCCC1` was 55.3% (active); that for `Cc1ccc(Nc2nc3nonc3[nH]c2=O)cc1Cl` was -23% (inactive). Regarding `Cc1ccn2cc(-c3cc4ccccc4oc3=O)nc2c1`, the inhibition was -79.5% (inactive). The value for `Cc1[nH]n(-c2ccccc2)c(=O)c1/C=N/NC(=O)c1cccc([N+](=O)[O-])c1` was 76.8% (active); that for `COc1ccc(S(=O)(=O)Nc2ccccc2C(=O)Nc2nc(-c3ccc(F)cc3)cs2)cc1OC` was 81.4% (active).

With `Cc1ccc(NC(=O)Nc2nnc(-c3ccncc3)s2)cc1C`, the inhibition was 43.3% (inactive). The result for `OCCCNc1cc(-c2ccnc(Nc3cccc(Cl)c3)n2)ccn1` reads 96.3% (active); that for `COc1ccc(CNc2ncnc3sccc23)cc1OC`, 50.2% (active).

For `Cc1cc(C)c(C(=O)/C=C/c2cccc3ccccc23)c(=O)[nH]1`, the inhibition is 92.8% (active). As for `CC(C)CC(=O)/C=C/n1c(=S)oc2ccccc21`, the inhibition is 76.6% (active).

With `Cc1ccc(C)c(N2CCN(C(=O)CCS(=O)(=O)c3ccc4c(c3)NC(=O)CO4)CC2)c1`, the inhibition was 28.3% (inactive).

Regarding `NC(=O)c1sc2nc3c(c(-c4cccs4)c2c1N)CCCCC3`, the inhibition was 90% (active).

Turning to `Cc1ccc(Nc2nc(N)nc(CCl)n2)c(C)c1`, the inhibition is 25.1% (inactive). Regarding `O=[N+]([O-])c1ccc(NC(=S)NCCc2ccc(Cl)cc2)cc1`, the inhibition is 87.9% (active). Regarding `COc1ccc(CCNC(=O)c2cc(=O)c3cc(C)ccc3o2)cc1OC`, the inhibition was 19.4% (inactive).

As to `CCCc1nc(SCC(=O)Nc2nnc(SCC)s2)c2c(=O)n(C)c(=O)n(C)c2n1`, the inhibition is 33.2% (inactive). The value for `O=CN1CCN(c2c([N+](=O)[O-])c(=O)oc3ccccc23)CC1` was -17% (inactive); that for `Cc1csc(SCC(=O)Nc2cccc3nsnc23)n1` was 100% (active); that for `C=CCC1(CC=C)CCCN1C(=O)c1cc(COc2ccc(C)nc2)on1` was 52.5% (active). For `Cc1ccc(-c2nc(NC(=O)c3nn(C)cc3[N+](=O)[O-])sc2C)cc1C`, the inhibition is 33.4% (inactive). Take `COc1ccc(C(=O)Nc2ccccc2C(=O)N/N=C/c2ccccn2)cc1OC`: the inhibition was 102% (active).

With `COc1cc(/C=N/NC(=O)c2ccc(-c3ccccc3)cc2)cc(OC)c1OC`, the inhibition is 63.8% (active). Consider `Cc1ccc(-n2[nH]c(C)c(/C=N/Nc3ccc([N+](=O)[O-])cc3[N+](=O)[O-])c2=O)cc1C`, for which the inhibition is 83.2% (active). The result for `CSc1ncc(C(=O)Nc2cccc(S(N)(=O)=O)c2)n1-c1ccccc1` reads 8.6% (inactive); that for `C=CCSc1nc2ccccc2n1C(=O)/C=C/c1ccc(OC)c(OC)c1`, 89.7% (active); that for `COc1cc(/C=C2/SC(=Nc3ccc(O)cc3)NC2=O)ccc1O`, 89.8% (active). With `CC(=O)NC(c1cccs1)c1cc([N+](=O)[O-])c2cccnc2c1O` (stereo unspecified), the inhibition is 105% (active). The result for `COc1cccc(-c2coc3c(C)c4oc(=O)c(CCC(=O)O)c(C)c4cc23)c1` reads 69.3% (active); that for `COc1cc(OC)cc(-c2nnc(NC(=O)c3ccc4c(c3)OCCO4)o2)c1`, 105% (active); that for `COc1cc(NC(=O)c2cc3ccccc3cc2O)c(OC)cc1Cl`, 47.5% (inactive). The value for `CC1C/C(=C/c2ccncc2)C(=O)/C(=C/c2ccncc2)C1` (stereo unspecified) was 106% (active). Regarding `Cc1nc([N+](=O)[O-])c(Br)n1CC(=O)c1ccc2ccccc2c1`, the inhibition is 25.6% (inactive).

On to `CC(C)c1ccc(/C=C(\c2nc3ccccc3[nH]2)S(=O)(=O)c2ccccc2)cc1`, for which the inhibition is 107% (active). As for `Cc1c(/C=N/NC(=O)c2ccccc2O)c2ccccn2c1C(=O)c1ccc(F)cc1`, the inhibition was 21.3% (inactive). The result for `COc1ccccc1COc1ccc2c(C)c(CCC(=O)O)c(=O)oc2c1C` reads 5.6% (inactive); that for `O=[N+]([O-])c1ccc(Oc2cccc(F)c2)c2ccncc12`, 42.3% (inactive); that for `CC1=CC(C)(C)Nc2ccc(OC(=O)CN3C(=O)CCC3=O)cc21`, 86.9% (active). Turning to `O=C(Nc1ccccn1)C1CCN(c2ncnc3c2nc2n3CCCCC2)CC1`, the inhibition is 66.3% (active). Consider `O=C(NC(=C(Cl)Cl)S(=O)(=O)c1ccc(Cl)cc1)c1ccccc1`, for which the inhibition was 97.1% (active). The result for `C/C(=N\NC(=O)COc1ccccc1-c1ccccc1)c1ccccn1` reads 106% (active); that for `CCc1ccc(CN(C)C(=O)c2cc(COc3cccc4cnccc34)on2)cc1`, 80% (active). The value for `O=C(Nc1nnc(S(=O)(=O)N2CCCCCC2)s1)c1ccc(Br)cc1` was -43.1% (inactive); that for `COc1ccc2c(C#N)c3ccccn3c2c1` was 66.3% (active); that for `CC(C)COc1ccc(C(=O)Nc2sc3c(c2C(=O)O)CC(C)(C)OC3)cc1` was 35.4% (inactive). Regarding `COc1cc(/C=C2/CCC/C(=C\c3cc(O)c(OC)c(Cl)c3)C2=O)cc(Cl)c1O`, the inhibition is 108% (active). The value for `Cc1ccc(C)c(Oc2cc(NC(=O)CCCn3nc(C)c([N+](=O)[O-])c3C)cc([N+](=O)[O-])c2)c1` was -13.6% (inactive); that for `O=[N+]([O-])c1cccc(S(=O)(=O)NCc2ccncc2)c1` was 42.3% (inactive). The value for `COc1cccc(NC(=O)c2oc3ccc(S(=O)(=O)N4CCOCC4)cc3c2C)c1` was -31.8% (inactive). For the molecule `COc1cccc(N2CCN(c3ncnc4c3cnn4-c3ccc(C)cc3C)CC2)c1`, the inhibition is 102% (active).

`COc1ccccc1NS(=O)(=O)c1cccc(NC(=O)Nc2ccc(Cl)cc2)c1`: the inhibition was 46.4% (inactive). Consider `CCN(CC)c1ccc(S(=O)(=O)N2CCOCC2)cc1NC(=O)CN1CCc2ccccc2C1`, for which the inhibition is 21.6% (inactive).
